# A selection: hits, their analogues and other compounds. The true share with any hit is near 1.2%.
# RGS12 GoLoco inh: qHTS Assay for Inhibitors of RGS12 GoLoco Motif Activity (Red Fluorophore); Guanine nucleotide-binding protein G(i) subunit alpha-1 (Homo sapiens), P63096; Gai1:RGS12 GoLoco peptide FP, rhodamine, 10 min; Potency, µM (titrated, usually from 61.6 µM), without a hit: at the top dose activity, negative = inhibition, usual class: inhibitors; hit rate 0.44% among 230,000; active = well fitted inhibition curve with a large enough effect, not every such curve was filed as active; inactive = no such curve, though single readings can be large or run the other way; note: nearly all actives have a fitted effect of over 30% in size
# VDR inh: Inhibitors of the vitamin D receptor (VDR): qHTS | hit rate 0.93% among 400,000 | Vitamin D3 receptor (Homo sapiens), P11473 | VDR-SRC2-3 peptide fluorescence polarization, 2 h | Potency, µM, for inactives: max response, negative = inhibition, most hits filed as inhibitors
#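 Inhibition of the VDR/SRC2-3 peptide interaction is quantified by fluorescence polarization. Compounds (23 nl, pintool) incubate with the reagents for 2 hours at ambient room temperature.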
# KAT2A inh: qHTS Assay for Inhibitors of GCN5L2; Histone acetyltransferase KAT2A (Homo sapiens), Q92830; GCN5L2 HAT assay, ThioGlo1 CoA-SH fluorescence; Potency, µM (highest dose often 58.9 µM), without a hit: at the top dose activity change, negative = inhibition, usual class: inhibitors; hit rate 0.21% among 390,000
# Target sequence (Q92830 whole entry, looked up): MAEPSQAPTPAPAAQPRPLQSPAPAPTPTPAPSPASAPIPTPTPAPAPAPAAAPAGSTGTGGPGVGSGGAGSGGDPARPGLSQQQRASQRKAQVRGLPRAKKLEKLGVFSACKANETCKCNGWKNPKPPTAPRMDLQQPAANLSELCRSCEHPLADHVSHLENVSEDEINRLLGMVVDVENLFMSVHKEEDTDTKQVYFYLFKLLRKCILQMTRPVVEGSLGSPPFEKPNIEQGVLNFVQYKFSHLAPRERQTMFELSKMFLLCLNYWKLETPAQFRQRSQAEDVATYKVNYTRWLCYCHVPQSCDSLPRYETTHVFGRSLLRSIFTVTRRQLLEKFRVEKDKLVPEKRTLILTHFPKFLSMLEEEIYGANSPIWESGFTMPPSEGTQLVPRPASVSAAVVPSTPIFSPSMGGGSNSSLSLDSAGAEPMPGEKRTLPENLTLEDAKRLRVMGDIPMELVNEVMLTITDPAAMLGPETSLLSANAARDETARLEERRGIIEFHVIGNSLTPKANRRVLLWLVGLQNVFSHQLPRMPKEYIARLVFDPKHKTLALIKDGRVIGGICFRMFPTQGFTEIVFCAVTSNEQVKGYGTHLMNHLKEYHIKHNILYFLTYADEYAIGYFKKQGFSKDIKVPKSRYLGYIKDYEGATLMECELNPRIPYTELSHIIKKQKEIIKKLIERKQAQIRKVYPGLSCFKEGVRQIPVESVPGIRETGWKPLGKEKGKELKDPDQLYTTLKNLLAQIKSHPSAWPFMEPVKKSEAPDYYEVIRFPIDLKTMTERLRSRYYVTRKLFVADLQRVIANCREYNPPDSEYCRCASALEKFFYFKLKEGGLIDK
#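 Enzyme at 20nM final was mixed with library compounds for 15 min at room temperature. Peptide H3(1-25) at 75uM, acetyl-CoA at 70uM and ThioGlo1 at 50uM were then added. Plates were read immediately and after 20 min (Ex340nm/Em540nm).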
# TRb-SRC2 inh: qHTS for Inhibitors of the Interaction of Thyroid Hormone Receptor and Steroid Receptor Coregulator 2 | Thyroid hormone receptor beta (Homo sapiens), P10828 | TRbeta-SRC2 peptide binding, fluorescence polarization; receptor liganded with 1 µM T3 | Potency, µM (series often up to 106 µM), without a hit: top-dose activity change, negative = inhibition, hits mostly inhibitors | hit rate 0.065% among 280,000;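 note: plate controls were bound peptide for no effect and peptide without receptor for full effect; nearly all actives have a fitted effect of over 50% in size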
#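 Quantitative HTS by FP: 0.6 uM TRb LBD, 20 nM labeled SRC2 20-mer, 1 uM T3, 5% DMSO; 5 hr ambient incubation; % activity per concentration and potencies from concentration series.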
# TexasRed fluor: Total Fluorescence Counterscreen for Inhibitors of the Interaction of Thyroid Hormone Receptor and Steroid Receptor Coregulator 2; hit rate 0.29% among 280,000; AID 1479, 2009; TRb/SRC2 Texas Red total fluorescence interference; Potency, µM (top dose mostly 106 µM), for the others: at the highest dose fluorescence change, negative = quenching; active = well fitted curve in either direction with a large enough effect; inconclusive = small, poorly fitted or top-dose-only effect
#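 Human TRβ ligand-binding domain (0.6 uM) and Texas Red SRC2 peptide (20 nM) in Tris buffer with 1 uM T3 and 5% DMSO were incubated with pinned compound for 5 hr at ambient temperature. Total fluorescence was computed as S + 2P (555/632 nm).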
# * = called active by the depositor; u = inconclusive; x = no result shown; ! = not active in a repeat; [ ] = dose if it differs, or a comment. Unless noted, calls come from the whole dose curve; as a rule, active = well fitted curve in the direction sought with a large enough effect; inconclusive = small, poorly fitted or top-dose-only effect, or another doubt; inactive = no such curve, though single readings can be large; an effect the other way counts as inactive or inconclusive. Unless noted, % is set by controls: 0 for no effect and ±100 for the full control effect; potency is the fitted concentration of half-maximal effect.
SMILES,RGS12 GoLoco inh,VDR inh,KAT2A inh,TRb-SRC2 inh,TexasRed fluor
Cc1ccc(/C=C2/C(=O)NC(=O)N(Cc3ccc(F)cc3)C2=O)o1,90%,x,-13%,5%,2%
CCNc1nc(Cl)nc(NC(C)(C)C)n1,x,x,x,-3%[201 µM],0%[201 µM]
COc1ccc(CCNCc2sccc2C)cc1OC,25µM*,6%,-12%,-6%,-1%
CNC(=O)OCc1n(C)cc[n+]1C,1.8µM*,-14%,-13%,4%,0%
CNC(=O)Oc1ccc(N(C)C)c(C)c1,x,x,x,2%[201 µM],-4%[201 µM]
CCNc1nc(Cl)nc(NC(C)(C)C#N)n1,x,x,x,-1%[201 µM],-1%[201 µM]
CCCCC/C=C\C/C=C\C/C=C\C/C=C\CCCC(=O)NCCCC(=O)O,8%,28µM*,14µM*,-11%,1%
Nc1ccc2ccccc2c1,5%,12%,x,3%,-2%
[CH3][Sn]([CH3])([Cl])[Cl],x,x,x,2%[201 µM],-2%[201 µM]
COc1ccc2c(c[n+](C)c3c4cc5c(cc4ccc23)OCO5)c1OC,21%,28µM*,u,u,-18%
CSc1ccc(C(=O)C2CCCN(Cc3cccnc3)C2)cc1 (stereo not given),26%,-6%,1%,1%,-4%
c1ccc(N2CC[C@@]3(CCCNC3)C2)cc1,-6%,50µM*,-12%,x,x
COC(=O)C(O)(c1ccc(N(C)C)cc1)C(F)(F)F (stereo not given),3%,-5%,-4%,3%,-3%
O=C1NC(=O)N(c2ccc3c(c2)OCO3)C(=O)/C1=C/c1ccsc1,3%,u,4%,7%,-1%
N#CC(C#N)=C(C#N)c1ccc(Nc2ccccc2)cc1,x,50µM*,-11%,x,x
O=C(NC(=O)c1c(F)cccc1F)Nc1ccc(OC(F)(F)C(F)OC(F)(F)F)c(Cl)c1 (stereo not given),x,x,x,0%[201 µM],3%[201 µM]
COc1cc2c(cc1OC)-c1c(OC)c(OC)c(C=O)c3c1[C@H](C2)N(C)CC3,10%,8.9µM*,-25%,-21%,8%
O=c1c2ccccc2[se]n1-c1ccccc1,2.8µM*!,7.1µM*,0.4µM*,5%,-1%
CC(C)[C@@H](Nc1ccc(C(F)(F)F)cc1Cl)C(=O)OC(C#N)c1cccc(Oc2ccccc2)c1 (stereo not given in full),x,x,x,-4%[201 µM],3%[201 µM]
CCCCC/C=C\C/C=C\C/C=C\C/C=C\CCCC(=O)Nc1ccc(O)cc1,2%,-1%,-19%,0%,1%
CCCC1COC(Cn2cncn2)(c2ccc(Cl)cc2Cl)O1 (stereo not given),-1%,50µM*!,-6%,-11%,3%
CCCCCCCCCC[n+]1cccc([C@@H]2CCCN2C)c1,x,-22%,8.9µM*,0%,-26%
CNc1cnn(-c2cccc(C(F)(F)F)c2)c(=O)c1Cl,x,x,x,-2%[201 µM],4%[201 µM]
CCC[CH2][Sn]([CH2]CCC)([O]C(C)=O)[O]C(C)=O,x,x,x,2%[201 µM],0%[201 µM]
CN(C)CC(C(=O)Cc1ccccc1)c1ccccc1 (stereo not given),x,35µM*,x,x,x
SMILES,RGS12 GoLoco inh,VDR inh,KAT2A inh,TRb-SRC2 inh,TexasRed fluor
O=C(O)CNC(=O)[C@@H](CS)Cc1ccccc1,-5%[21.6 µM],0%,13µM*,-6%[53 µM],-2%[53 µM]
CC[C@]1(O)CC(O[C@@H]2CC(N(C)C)C(O)C(C)O2)c2c(cc3c(c2O)C(=O)c2c(O)ccc(O)c2C3=O)C1C(=O)OC (stereo not given in full),10%,-24%,-7%,15%,40µM*[fluorescent]
CCOC(=O)c1ccccc1NC(=O)c1c(O)[nH]c(=S)[nH]c1=O,x,2%,x,x,x
CN1CCN(c2ccccc2N)CC1,25µM*,2%,x,-22%,15%
Cc1cc(C)nc(Nc2ccccc2)n1,x,x,x,0%[201 µM],-2%[201 µM]
COc1ccc(Cc2c(O)[nH]c(=S)[nH]c2=O)cc1,x,-14%,6.3µM*,x,x
O=C1NC(=O)N(c2ccccc2)C(=O)/C1=C/C=C/c1ccco1,26%,20µM*,26%,-2%,10%
COC(=O)N(C(=O)N1COC2(C(=O)OC)Cc3cc(Cl)ccc3C2=N1)c1ccc(OC(F)(F)F)cc1 (stereo not given),x,x,x,4%[201 µM],-2%[201 µM]
CC(C)c1ccc(N2C(=O)NC(=O)/C(=C/c3cnc(-c4ccccc4)nc3)C2=O)cc1,18%,35µM*,27%,6%,3%
Cc1cccc(N2C(=O)NC(=O)/C(=C/c3ccc([N+](=O)[O-])o3)C2=O)c1,23%,u,25µM*,8%,-5%
CCOP(=S)(OCC)SCSCC,x,x,x,0%[201 µM],-2%[201 µM]
COc1ccc(/C(=C/C(=O)N2CCOCC2)c2ccc(Cl)cc2)cc1OC,x,x,x,-4%[201 µM],-1%[201 µM]
C[N+]1(C)C2CCC1CC(OC(=O)c1c[nH]c3ccccc13)C2 (stereo not given),14%,7%,u,-4%,2%
O=C(O)c1ccc(-c2ccc3cc(C45CC6CC(CC(C6)C4)C5)c(O)cc3c2)cc1,x,56µM*,16µM*,u,u
CC1(C)C(=O)C=C[C@@]2(C)C1=C(O)C(=O)[C@@]1(C)C2CC[C@@]2(C)C(c3ccoc3)C[C@H]3O[C@@]321 (stereo not given in full),4%,7.9µM*,-14%,2%,1%
Cc1cc(C)c(C(=O)CN2CCOCC2)c(C)c1,3%,28µM*,-5%,-8%,-1%
Cc1cc(N2CCCC2)ccc1C=C(C#N)C#N,14%,u,-8%,-2%,0%
N[C@@H](Cc1cc(Br)c(O)c(Br)c1)C(=O)O,11µM*!,x,1%,-1%,0%
ClC1=C(Cl)[C@]2(Cl)[C@H]3[C@H]([C@@H]4C=C[C@H]3C4)[C@]1(Cl)C2(Cl)Cl,x,x,x,-2%[201 µM],-4%[201 µM]

# High-throughput results: PubChem BioAssay, National Center for Advancing Translational Sciences (NCATS)
